Experimental findings from PubChem BioAssay (EPA / NIEHS) are described below.

Read-out in assay [1]: Monokine induced gamma interferon (MIG), CXCL9 (gene 4283)
Put plainly: BSK_hDFCGF_MIG: BioMAP Diversity Plus: hDFCGF Assay for Monokine induced gamma interferon (MIG) Biomarker Activity (AID 2283063). Particulars: primary human foreskin fibroblasts; actives raise or lower the signal. The procedure, abridged: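 ELISA read-out of MIG from primary human dermal fibroblasts 24 h post-dosing. Gain or loss of signal fitted bidirectionally, DMSO as baseline.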

Read-out in assay [2]: Matrix Metallopeptidase 1 (MMP1), MMP1 (gene 4312)
In words: BSK_hDFCGF_MMP1: BioMAP Diversity Plus: hDFCGF Assay for Matrix Metallopeptidase 1 (MMP1) Biomarker Activity (AID 2283064). The conditions noted are these: primary human foreskin fibroblasts; actives raise or lower the signal. The essentials: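 Primary human foreskin fibroblasts in the hDFCGF system were dosed with test chemical, and MMP1 was measured by ELISA 24 h later. Values come from bidirectional curve fitting against the DMSO baseline.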

Read-out in assay [3]: Vascular cell adhesion molecule 1 (VCAM1), VCAM1 (gene 7412)
Put plainly: BSK_hDFCGF_VCAM1: BioMAP Diversity Plus: hDFCGF Assay for Vascular cell adhesion molecule 1 (VCAM1) Biomarker Activity (AID 2283065).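 On AC50: VCAM-1 protein level quantified by ELISA after 24 h chemical exposure.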 Particulars: primary human foreskin fibroblasts; actives raise or lower the signal. The procedure, abridged: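 Primary human foreskin fibroblasts (hDFCGF system) were dosed with chemical and VCAM-1 was measured by ELISA 24 h later. Bidirectional curve fitting used DMSO as negative control and activity baseline.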

Read-out in assay [4]: Intercellular Adhesion Molecule 1 (ICAM1), ICAM1 (gene 3383)
In words: BSK_KF3CT_ICAM1: BioMAP Diversity Plus: KF3CT Assay for Intercellular Adhesion Molecule 1 (ICAM1) Biomarker Activity (AID 2283067). The conditions noted are these: primary human keratinocytes with fibroblasts; actives raise or lower the signal. The essentials:
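Human keratinocyte plus foreskin fibroblast primary co-culture was exposed to chemical for 24 h. ICAM-1 was then quantified by ELISA, and the data were fit bidirectionally against DMSO as the negative control and baseline.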

Read-out in assay [5]: Interferon-gamma inducible Protein 10 (IP10), CXCL10 (gene 3627)
In words: BSK_KF3CT_IP10: BioMAP Diversity Plus: KF3CT Assay for Interferon-gamma inducible Protein 10 (IP10) Biomarker Activity (AID 2283068). Particulars: primary human keratinocytes with fibroblasts; actives raise or lower the signal. The essentials:
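In a primary skin co-culture of keratinocytes and fibroblasts, IP-10 is quantified by ELISA at 24 h after dosing. SRB staining of parallel wells monitors overt toxicity. Curves are fitted both directions against DMSO.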

Assay [6] in a line: BSK_KF3CT_SRB: Viability Assessment in the BioMAP Diversity Plus: KF3CT Assay (AID 2283069).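 Further: total protein by sulforhodamine B staining as a cytotoxicity measure; read 24 h after compound addition.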 Particulars: primary human keratinocytes with fibroblasts. The procedure, abridged: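 Human primary keratinocyte plus foreskin fibroblast co-culture exposed to chemicals for 24 h. Total protein measured by 0.1% sulforhodamine B staining after 10% TCA fixation, read at 560 nm; bidirectional fitting versus DMSO baseline.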

Read-out in assay [7]: Interleukin-1 alpha (IL1a), IL1A (gene 3552)
Put plainly: BSK_KF3CT_IL1a: BioMAP Diversity Plus: KF3CT Assay for Interleukin-1 alpha (IL1a) Biomarker Activity (AID 2283070). The conditions noted are these: primary human keratinocytes with fibroblasts; actives raise or lower the signal. The procedure, abridged: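 Human keratinocyte plus foreskin fibroblast primary co-culture, sampled 24 h after chemical dosing. IL-1a measured by ELISA; responses fitted bidirectionally against DMSO baseline (negative control), so gain or loss of signal both count.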

Read-out in assay [8]: TIMP metallopeptidase inhibitor 2 (TIMP2), TIMP2 (gene 7077)
In words: BSK_KF3CT_TIMP2: BioMAP Diversity Plus: KF3CT Assay for TIMP metallopeptidase inhibitor 2 (TIMP2) Biomarker Activity (AID 2283071). The conditions noted are these: primary human keratinocytes with fibroblasts; actives raise or lower the signal. The essentials:
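Co-culture of human primary keratinocytes and foreskin fibroblasts, measured 24 h after chemical dosing. TIMP-2 quantified by ELISA and fitted in both directions relative to DMSO. Cytotoxicity checked in parallel cultures by SRB total-protein staining.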

Read-out in assay [9]: Transforming growth factor beta 1 (TGFb1), TGFB1 (gene 7040)
Put plainly: BSK_KF3CT_TGFb1: BioMAP Diversity Plus: KF3CT Assay for Transforming growth factor beta 1 (TGFb1) Biomarker Activity (AID 2283072). The conditions noted are these: primary human keratinocytes with fibroblasts; actives raise or lower the signal. The procedure, abridged:
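Human keratinocyte/foreskin fibroblast co-culture; TGF-b1 measured by ELISA 24 h after dosing, fitted bidirectionally versus DMSO. Cytotoxicity checked in parallel cultures by total protein (SRB staining, 560 nm).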

Read-out in assay [10]: C-C motif chemokine 2 (Homo sapiens) (UniProt P13500)
Put plainly: BSK_KF3CT_MCP1: BioMAP Diversity Plus: KF3CT Assay for Monocyte Chemoattractant Protein 1 (MCP1/CCL2) Biomarker Activity (AID 2283073). Particulars: primary human keratinocytes with fibroblasts; actives raise or lower the signal. The essentials: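 Human keratinocyte plus foreskin fibroblast primary co-culture exposed to chemical for 24 h. MCP-1 levels measured by ELISA. Bidirectional curve fitting relative to DMSO negative control as baseline.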

Read-out in assay [11]: Matrix Metallopeptidase 9 (MMP9), MMP9 (gene 4318)
In words: BSK_KF3CT_MMP9: BioMAP Diversity Plus: KF3CT Assay for Matrix Metallopeptidase 9 (MMP9) Biomarker Activity (AID 2283074).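 On AC50: MMP9 protein level quantified by ELISA in the co-culture.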 The conditions noted are these: primary human keratinocytes with fibroblasts; actives raise or lower the signal. The procedure, abridged: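 Keratinocyte plus foreskin fibroblast human primary skin co-culture was dosed with chemical and MMP-9 was quantified by ELISA 24 h later. Bidirectional curve fitting used DMSO as negative control and activity baseline.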

Read-out in assay [12]: urokinase plasminogen activator (uPA), PLAU (gene 5328)
In words: BSK_KF3CT_uPA: BioMAP Diversity Plus: KF3CT Assay for urokinase plasminogen activator (uPA) Biomarker Activity (AID 2283075). Particulars: primary human keratinocytes with fibroblasts; actives raise or lower the signal. The procedure, abridged: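 Human keratinocyte plus foreskin fibroblast primary co-culture exposed to chemical for 24 h. uPA levels were quantified by ELISA, and activity was fitted bidirectionally against a DMSO negative-control baseline.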

Read-out in the next assay: CD40, CD40 (gene 958)
In words: BSK_LPS_CD40: BioMAP Diversity Plus: LPS Assay for CD40 Biomarker Activity (AID 2283076). The conditions noted are these: primary human HUVEC with PBMC; actives raise or lower the signal. The procedure, abridged: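 Primary human umbilical vein endothelial cells co-cultured with peripheral blood mononuclear cells, LPS-stimulated, were dosed with chemical and read 24 h later. CD40 levels were measured by ELISA and fitted bidirectionally against DMSO as negative control and baseline.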

Read-out in assay [13]: E-selectin (Homo sapiens) (UniProt P16581)
In words: BSK_LPS_Eselectin: BioMAP Diversity Plus: LPS Assay for Eselectin Biomarker Activity (AID 2283077). Particulars: primary human HUVEC with PBMC; actives raise or lower the signal. The procedure, abridged:
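Human umbilical vein endothelial cells co-cultured with peripheral blood mononuclear cells under LPS stimulation; E-selectin measured by ELISA 24 h after chemical dosing. Activity fitted bidirectionally against DMSO as negative control and baseline.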

Read-out in assay [14]: Interleukin-8 (IL8), CXCL8 (gene 3576)
In words: BSK_LPS_IL8: BioMAP Diversity Plus: LPS Assay for Interleukin-8 (IL8) Biomarker Activity (AID 2283078). The conditions noted are these: primary human HUVEC with PBMC; actives raise or lower the signal. The procedure, abridged:
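Human umbilical vein endothelial cells co-cultured with PBMC were stimulated with LPS; IL-8 levels were measured by ELISA 24 h after chemical dosing. Activity was fitted bidirectionally against DMSO as negative control and baseline.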

Assay [15] is described as follows: BSK_LPS_SRB: Viability Assessment in the BioMAP Diversity Plus: LPS Assay (AID 2283079).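 Further: total protein by sulforhodamine B absorbance as a cytotoxicity measure; measured one day after compound addition.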 Particulars: primary human HUVEC with PBMC. The essentials:
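Human umbilical vein endothelial cells co-cultured with PBMC (LPS system) were dosed for 24 h. Total protein was stained with 0.1% sulforhodamine B after 10% TCA fixation, read at 560 nm, and fitted bidirectionally against DMSO baseline.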

Read-out in assay [16]: Interleukin-1 alpha (IL1a), IL1A (gene 3552)
In words: BSK_LPS_IL1a: BioMAP Diversity Plus: LPS Assay for Interleukin-1 alpha (IL1a) Biomarker Activity (AID 2283080). Particulars: primary human HUVEC with PBMC; actives raise or lower the signal. The essentials:
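Human umbilical vein endothelial cells co-cultured with peripheral blood mononuclear cells were LPS-stimulated and exposed to test chemicals for 24 h. IL-1 alpha was quantified by ELISA, with bidirectional curve fitting against DMSO as the negative control and baseline.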

Read-out in assay [17]: Plasminogen activator inhibitor-1 (PAI1), SERPINE1 (gene 5054)
In words: BSK_hDFCGF_PAI1: BioMAP Diversity Plus: hDFCGF Assay for Plasminogen activator inhibitor-1 (PAI1) Biomarker Activity (AID 2283066). The conditions noted are these: primary human foreskin fibroblasts; actives raise or lower the signal. The essentials: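 Human foreskin fibroblast primary cells, 24 h chemical exposure; PAI-1 measured by ELISA. Bidirectional fitting relative to DMSO; parallel cultures stained with SRB for total protein to flag overt cytotoxicity.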

Read-out in assay [18]: Monocyte Chemoattractant Protein-1 (MCP1), CCL2 (gene 6347)
Put plainly: BSK_LPS_MCP1: BioMAP Diversity Plus: LPS Assay for Monocyte Chemoattractant Protein-1 (MCP1) Biomarker Activity (AID 2283081).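 Further: secreted MCP-1 protein quantified by ELISA in culture supernatant.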 Particulars: primary human HUVEC with PBMC; actives raise or lower the signal. The essentials: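 HUVEC plus PBMC co-culture (human primary cells, LPS system) exposed to test chemical for 24 h; MCP-1 measured by ELISA. Bidirectional curve fitting against DMSO baseline; parallel SRB total-protein staining flags overt cytotoxicity.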

A short description of assay [19]: BSK_LPS_PGE2: BioMAP Diversity Plus: LPS Assay for Prostaglandin E2 (PGE2) Biomarker Activity (AID 2283082). Particulars: primary human HUVEC with PBMC; actives raise or lower the signal. The procedure, abridged:
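HUVEC plus human PBMC co-culture stimulated with LPS; secreted PGE2 quantified by ELISA 24 h after chemical dosing. Activity fitted bidirectionally against DMSO baseline; parallel SRB staining (0.1% SRB after 10% TCA fixation, 560 nm) flags overt cytotoxicity.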

Molecules are shown by their SMILES. Active and inactive are the calls of the source. How the source made its calls: active means hit-call score of the fitted dose curve at least 0.9, where 1 is the maximum; inactive means score below 0.9.

E-selectin (Homo sapiens), sequence (P16581 whole entry, looked up): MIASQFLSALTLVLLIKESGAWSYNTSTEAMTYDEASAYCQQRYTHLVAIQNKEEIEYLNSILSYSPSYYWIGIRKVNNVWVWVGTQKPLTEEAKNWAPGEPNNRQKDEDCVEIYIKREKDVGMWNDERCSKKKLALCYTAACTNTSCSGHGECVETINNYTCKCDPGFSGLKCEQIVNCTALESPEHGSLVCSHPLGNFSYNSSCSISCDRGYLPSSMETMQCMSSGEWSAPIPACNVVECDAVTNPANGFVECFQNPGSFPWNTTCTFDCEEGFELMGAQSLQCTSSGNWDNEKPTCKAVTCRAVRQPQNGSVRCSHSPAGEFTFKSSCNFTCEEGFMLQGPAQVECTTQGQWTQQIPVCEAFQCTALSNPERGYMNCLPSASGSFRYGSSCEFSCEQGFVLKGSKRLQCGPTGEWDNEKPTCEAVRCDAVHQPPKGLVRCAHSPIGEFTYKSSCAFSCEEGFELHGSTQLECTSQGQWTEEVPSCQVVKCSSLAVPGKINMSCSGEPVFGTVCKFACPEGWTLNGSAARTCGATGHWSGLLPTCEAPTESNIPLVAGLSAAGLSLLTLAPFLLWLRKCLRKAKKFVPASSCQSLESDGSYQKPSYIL

Regarding `Fc1ccccc1[C@@H](F)COC1CCC(Nc2ncnc3[nH]ncc23)CC1` (stereo partly specified), the result in assay [1], in assay [2], in [3], in [4], in assay [5] and in assay [6] was inactive. In addition, the result in assay [7], in [8], in [9], in assay [10], in [11] and in [12] was inactive. In assay [16], the outcome was inactive. For the same compound, the AC50 with CD40, CD40 (gene 958) was 15.4 µM (active); in assay [13], 29 µM (active); in [14], 28.9 µM (active); in assay [15] it was 29.2 µM (active).

As for `COCCOc1cc2cc(C(=O)NC3CCN(C(C)C)CC3)n(CC(=O)Nc3ccc(Cl)cn3)c2cn1`, the result in assay [1], in assay [2], in assay [3], in [4], in assay [5] and in [6] was inactive. Moreover, the outcome in assay [7], in assay [8], in assay [9], in assay [10], in [11] and in assay [12] was inactive. The outcome in the assay with CD40, CD40 (gene 958) is “inactive”; in assay [13] it was “inactive”; in assay [14], “inactive”; in assay [15], “inactive”; in assay [16] it was “inactive”.

As for `Clc1nc(Cl)c(Cl)c(Cl)c1Cl`, the result in assay [1], in assay [2], in [3], in assay [17], in [4] and in [5] was inactive. The outcome in assay [6], in assay [8], in [9], in assay [10], in [11] and in [12] was inactive. In assay [15], the result was inactive. For the same compound, the AC50 in the assay with CD40, CD40 (gene 958) is 30.4 µM (active); in [13], 30.9 µM (active); in assay [14], 32.7 µM (active); in assay [16], 14.4 µM (active); in [18] it was 32.1 µM (active).

On to `O=C(OC[C@H]1O[C@@H](OC(=O)c2cc(O)c(O)c(OC(=O)c3cc(O)c(O)c(O)c3)c2)[C@H](OC(=O)c2cc(O)c(O)c(OC(=O)c3cc(O)c(O)c(O)c3)c2)[C@@H](OC(=O)c2cc(O)c(O)c(OC(=O)c3cc(O)c(O)c(O)c3)c2)[C@@H]1OC(=O)c1cc(O)c(O)c(OC(=O)c2cc(O)c(O)c(O)c2)c1)c1cc(O)c(O)c(OC(=O)c2cc(O)c(O)c(O)c2)c1`, for which the AC50 in assay [1] was 2.12 µM (active); in assay [2], 1.86 µM (active); in [3], 3.31 µM (active); in assay [17] it was 6.1 µM (active); in [4] it was 4.39 µM (active); in assay [5], 4.98 µM (active). In addition, the AC50 in [8] was 2.92 µM (active); in assay [9], 3.09 µM (active); in [11] it was 6.1 µM (active); in assay [12], 1.08 µM (active); in assay [15], 10 µM (active); in [18], 11 µM (active). The outcome in assay [6] was “inactive”; in assay [10], “inactive”; with CD40, CD40 (gene 958) it was “inactive”; in [13] it was “inactive”; in [14], “inactive”; in assay [16], “inactive”. The outcome in [19] was inactive.

Broadly, the AC50 is the concentration at which the activity in the assay is half-maximal.
